Each structure is given as a SMILES string. Records with an inconclusive call do not appear. Entries that show only a call come without a potency. Active and inactive are the calls of the source. Calls follow the shape of the dose curve; as a rule, active = well fitted activation curve with a large enough effect in the repeat runs; inconclusive = weak or mixed curves; inactive = no such curve, though single readings can be large or run the other way.
Potency is read from the fitted curve at half-maximal effect.

For this test, the target named is Nuclear receptor subfamily 1 group I member 2 (Homo sapiens) (UniProt O75469). The test can be described thus: CYP3A4 induction through human pregnane X receptor (PXR) by small molecules, qHTS assay (AID 1346984). Also: nearly all actives have a fitted effect of over 40% in size. The note with it: DPX-2 HepG2 PXR, CYP3A4-luciferin luminescence, 24 h; series mostly up to 46.1 µM. Summed up:
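DPX-2 cells (HepG2 co-transfected with PXR and CYP3A4 promoter-luciferase) treated with compounds 24 h at 37C; luciferin-IPA CYP3A4 substrate 3uM final added for 3 h, then One-Glo; luminescence read. qHTS format.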
For `CO[C@H]1C[C@@H]2CC[C@@H](C)[C@@](O)(O2)C(=O)C(=O)N2CCCC[C@H]2C(=O)O[C@H]([C@H](C)C[C@@H]2CC[C@@H](OC(=O)C(C)(CO)CO)[C@H](OC)C2)CC(=O)[C@H](C)/C=C(\C)[C@@H](O)[C@@H](OC)C(=O)[C@H](C)C[C@H](C)/C=C/C=C/C=C/1C`, the Potency result is “inactive”.

On to `O=C1NCCN1c1ncc([N+](=O)[O-])s1`, for which the Potency entry is “inactive”.

Turning to `CC(/C=C/C=C(\C)C(=O)O[C@@H]1O[C@H](CO[C@@H]2O[C@H](CO)[C@@H](O)[C@H](O)[C@H]2O)[C@@H](O)[C@H](O)[C@H]1O)=C\C=C\C=C(C)\C=C\C=C(/C)C(=O)O[C@@H]1O[C@H](CO[C@@H]2O[C@H](CO)[C@@H](O)[C@H](O)[C@H]2O)[C@@H](O)[C@H](O)[C@H]1O`, the Potency entry was “inactive”.

As for `CNC(=O)[C@H](Cc1c[nH]c2ccccc12)NC(=O)[C@@H](CC(=O)NO)CC(C)C`, the Potency result is “inactive”.

In the case of `CN[C@@H]1[C@H](O[C@H]2[C@H](O[C@H]3[C@H](O)[C@@H](O)[C@H](N=C(N)N)[C@@H](O)[C@@H]3N=C(N)N)O[C@@H](C)[C@]2(O)CO)O[C@@H](CO)[C@H](O)[C@H]1O`, the Potency result was “inactive”.

`CC(C)(C)NCC(O)c1ccc(O)c(CO)n1` (stereo unspecified): the Potency entry is “inactive”.

As for `CCC(=O)O[C@]1(C(=O)CCl)[C@@H](C)C[C@H]2[C@@H]3C[C@H](F)C4=CC(=O)C=C[C@]4(C)[C@@]3(F)[C@@H](O)C[C@@]21C`, the Potency is 1580 nM (active).

For the compound `NCCCC[C@H](N)C(=O)O`, the Potency entry was “inactive”.

`COc1cc2c(cc1OC)CC(=O)N(CCCN(C)C[C@H]1Cc3cc(OC)c(OC)cc31)CC2`: the Potency result is “inactive”.

With `CCCCC/C=C\C/C=C\C/C=C\CCCCC(=O)O`, the Potency entry is “inactive”.

Turning to `NC(=O)c1ccc[n+]([C@@H]2O[C@H](COP(=O)([O-])OP(=O)(O)OC[C@H]3O[C@@H](n4cnc5c(N)ncnc54)[C@H](O)[C@@H]3O)[C@@H](O)[C@H]2O)c1`, the Potency entry is “inactive”.

Turning to `C=C1C(=O)O[C@H]2[C@H]1CC/C(C)=C\CC[C@@]1(C)O[C@@H]21`, the Potency result was “inactive”.

As for `C#C[C@]1(O)CC[C@H]2[C@@H]3CCC4=CC(=O)CC[C@@H]4[C@H]3C(=C)C[C@@]21CC`, the Potency entry was “inactive”.

For the compound `CN1CCN(C(c2ccccc2)c2ccc(Cl)cc2)CC1` (stereo unspecified), the Potency result was “inactive”.

Turning to `CC(C)(C)C(=O)OCOC(=O)[C@@H]1N2C(=O)[C@@H](N=CN3CCCCCC3)[C@H]2SC1(C)C`, the Potency entry is “inactive”.

With `CCCOc1ccc2nc(NC(=O)OC)sc2c1`, the Potency entry was “inactive”.

Consider `O=C1CCC(=O)N1CO`, for which the Potency entry was “inactive”.

For `C=Cc1c(C)c2cc3nc(cc4[nH]c(cc5nc(cc1[nH]2)C(C)=C5CCC(=O)OC)c(CCC(=O)O)c4C)[C@@]1(C)C3=CC=C(C(=O)OC)[C@H]1C(=O)OC`, the Potency entry was “inactive”.

In the case of `Cc1ccc(S(=O)(=O)NC(=O)N[C@@H](C)Cc2ccccc2)cc1`, the Potency result was “inactive”.

For `CC(C)N=c1cc2n(-c3ccc(Cl)cc3)c3ccccc3nc-2cc1Nc1ccc(Cl)cc1`, the Potency result was “inactive”.

For the compound `NC(=O)OC[C@@H]1[C@H](NC(=O)/C(=N\OCC(=O)O)c2csc(N)n2)C(=O)N1S(=O)(=O)O`, the Potency result was “inactive”.

On to `C#C[C@]1(O)CC[C@H]2[C@@H]3CCC4=CCCC[C@@H]4[C@H]3C(=C)C[C@@]21CC`, for which the Potency result is “inactive”.

Turning to `COc1cc(C)c(/C=C/C(C)=C/C=C/C(C)=C/C(=O)O)c(C)c1C`, the Potency result is “inactive”.

As for `C=C1CC[C@@H]2[C@](C)(CO)[C@H](O)CC[C@@]2(C)[C@@H]1C/C=C1/C(=O)OC[C@H]1O`, the Potency entry is “inactive”.

As to `CC1=C(/C=C/C(C)=C/C=C/C(C)=C/C(=O)Oc2c(C)c(C)c3c(c2C)CC[C@@](C)(CCC[C@H](C)CCC[C@H](C)CCCC(C)C)O3)C(C)(C)CCC1`, the Potency result is “inactive”.

In the case of `C#C[C@]1(O)CC[C@H]2[C@@H]3CCC4=C/C(=N/O)CC[C@@H]4[C@H]3CC[C@@]21CC`, the Potency entry was “inactive”.

The values are drawn from PubChem BioAssay (Tox21).
